# High-throughput results: PubChem, National Center for Advancing Translational Sciences (NCATS)
# In the library only some 17% were active in any assay of this set; here they are far more common.
# DT40 TDP1 no CPT: qHTS for Inhibitors of human tyrosyl-DNA phosphodiesterase 1 (TDP1): qHTS in cells in absence of CPT; actives 15% (n = 420,000); DT40 Tdp1-/- hTDP1 cells, no CPT, ATP luminescence, 48 h; Potency, µM (series often up to 46.2 µM), without a hit: top-dose activity change, negative = growth inhibition, actives largely listed as inhibitors; AID 686978, 2013; further: on the % scale 0 is the no-effect control and ±100 the full control effect; nearly all actives have a fitted effect of over 55% in size
#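 Compound effects on proliferation are scored in DT40 Tdp1-/-;hTDP1 cells in the absence of CPT. ATP levels (CellTiter-Glo luminescence) are recorded after a ≥48 hr, 37 °C incubation.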
# TDP1 cell CPT: DT40-hTDP1 cell growth loss with CPT. Potency, µM (series often up to 46.2 µM), for inactives: top-dose activity change, negative = growth inhibition, usual class: inhibitors. actives 12% (n = 420,000). chicken DT40 Tdp1-/-;hTDP1 cells + 20 nM CPT, ATP luminescence, 48 h; further: on the % scale 0 is the no-effect control and ±100 the full control effect; nearly all actives have a fitted effect of over 55% in size
#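 Chicken DT40 Tdp1-/- cells complemented with human TDP1, 400 cells/well, exposed to compounds plus 20 nM camptothecin for at least 48 h at 37 C; viability read as ATP content by CellTiter-Glo luminescence.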
# HT1080 IDH1KD tx: toxicity to HT-1080 IDH1 knockdown cells (counter line); HT-1080 IDH1 knockdown viability, ATP luminescence, 48 h; Potency, µM (doses to about 46.1 µM), for inactives: top-dose activity, negative = toxicity, most hits filed as cytotoxic; actives 2% (n = 360,000);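 further: 0% = DMSO wells and -100% = cell-free medium wells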
#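 Knockdown cells (IDH1KD HT-1080) received compounds 2 h after plating at 750 cells/well and were kept 48 h at 37 °C in 5% FBS RPMI. A CellTiter-Glo luminescence read gave % activity for curve fitting.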
# HepG2 tox: kills HepG2 cells in TGF-b inhibitor counter-screen; HepG2 CAGA-GFP viability, ATP luminescence, 18 h; Potency, µM (top dose mostly 46.1 µM), for the others: at the top dose activity change, negative = cytotoxicity, actives largely listed as cytotoxic; AID 588856; actives 0.76% (n = 410,000)
#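 HepG2 CAGA-GFP cells (1000/well, DMEM with 1% FBS) received compound, then TGF-beta at 500 pg/mL final, and were incubated 18 hours at 37 degrees C. Viability was read by CellTiter-Glo luminescence. Media-only wells were set as complete cell-killing and DMSO as no toxicity.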
# TGFb SMAD3 inh: TGF-b pathway inhibition | Potency, µM (titrated, usually from 46.1 µM), without a hit: at the highest dose activity, negative = inhibition, actives largely listed as inhibitors | HepG2 CAGA-GFP TGF-b/SMAD3 reporter, GFP fluorescence, 18 h; TGF-beta stimulated, 500 pg/mL final | actives 1.2% (n = 410,000); further: on the % scale 0 is the no-effect control and ±100 the full control effect; nearly all actives have a fitted effect of over 65% in size
#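 Per well, imaged GFP fluorescence of HEPG2 CAGA-GFP cells gives the signal; cells get compound, then TGF-beta (500 pg/mL final), 18 h at 37 degrees C; %Activity versus -TGF-beta and +DMSO controls.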
# HT1080NT lethal: kills 2HG-producing HT-1080-NT fibrosarcoma cells. HT-1080-NT fibrosarcoma viability, CellTiter-Glo ATP luminescence, 48 h. AID 686970. Potency, µM (top dose mostly 46.1 µM), for the others: top-dose activity, negative = less viability, hits mostly cytotoxic. actives 1.6% (n = 360,000);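 further: NT is the 2HG producing partner of a matched IDH1 knockdown line; 0% = DMSO-treated cells and -100% = media-only wells without cells; nearly all actives have a fitted effect of over 55% in size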
#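 HT-1080-NT; 750 cells/well; 5% FBS RPMI; 48 h compound, 37 degrees C; CellTiter-Glo luminescence; curve fitting and curve-class assignment.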
# Starred values were filed as active, the others as inactive; ? = inconclusive; · = not tested or not shown; [ ] = remark or other dose. The call rests on the fitted dose curve; in most records, active means well fitted curve in the direction sought with a large enough effect; inconclusive means small, poorly fitted or top-dose-only effect, or another doubt; inactive means no such curve, though single readings can be large; an effect the other way counts as inactive or inconclusive. Potency means the concentration at half of the fitted maximal effect.
SMILES,DT40 TDP1 no CPT,TDP1 cell CPT,HT1080 IDH1KD tx,HepG2 tox,TGFb SMAD3 inh,HT1080NT lethal
O=C(O)c1ccc(C=C(c2nc3ccccc3s2)c2nc3ccccc3s2)cc1,1%,?,?,-81%,?,?
CC(C(=O)Nc1nc(-c2ccc(F)cc2)cs1)N1C(=O)C2CC=CCC2C1=O (stereo not drawn),-18%,?,21%,1%,-1%,10%
Cc1c(CNCCCc2ccccc2)c(C(=O)O)c(C)n1Cc1cccc(Cl)c1,21µM*,?,·,-15%,-18%,·
CCOc1ccc(-c2onc(C(F)(F)F)c2-c2cscn2)c(O)c1,?,11µM*,?,-44%,-15%,-27%
N#CC1=C(N)NC(SCc2ccc(Br)cc2)=C(C#N)C12CCCCC2,?,?,1%,-21%,?,2%
COc1ccc2nc(SCC(=O)NC(C)c3ccccc3)[nH]c2c1 (stereo not drawn),?,-20%,5%,-4%,8%,14%
CC(=O)Oc1ccc2c(c1)CCC1C2CC[C@]2(C)C(OC(C)=O)CCC12 (stereo partly drawn),0%,6%,·,·,·,·
O=C(CSC1=Nc2ccccc2C2=NC(CC(=O)NC3CCCCC3)C(=O)N12)Nc1ccc(F)cc1 (stereo not drawn),-94%,?,·,4%,-12%,·
Cc1cccc(C(c2sc3nc(-c4ccco4)nn3c2O)N2CCN(c3ccccc3)CC2)c1 (stereo not drawn),-22%,?,·,-18%,?,·
Cn1nc(-c2ccc(NCCO)c([N+](=O)[O-])c2)c2ccccc2c1=O,-2%,14%,-12%,-19%,0%,1%
COC(=O)c1[nH]c2ccc(F)cc2c1NC(=O)Nc1ccc(OC)cc1,6.5µM*,?,?,5%,23%,-26%
CN(c1nccc(=O)[nH]1)C1CCN(c2nc3ccccc3n2Cc2ccc(F)cc2)CC1,?,-4%,·,·,·,·
Cc1oc2ccc(O)c(CN(C)Cc3ccccc3)c2c1C(=O)Nc1cccc(Cl)c1C,6.5µM*,6.5µM*,·,-39%,-29%,·
CCCCN(C(=O)c1cccc(S(=O)(=O)N2CCN(Cc3ccccc3)CC2)c1)c1ccccc1,16µM*,?,?,4%,0%,-5%
COc1ccc(CNc2ncnc3onc(C)c23)cc1,13µM*,16µM*,·,-15%,-3%,·
CN(c1ccccc1)S(=O)(=O)c1ccc(C(=O)Nc2nnc(-c3ccc(F)cc3)o2)cc1,6.5µM*,9.2µM*,?,-41%,0%,-9%
CCOC(=O)c1c(O)c2cc(Cl)ccc2n(CC)c1=O,-23%,1%,8%,-18%,-1%,6%
O=C(N/N=C/c1coc2ccccc2c1=O)c1cn(-c2ccccc2)nc1-c1ccc(F)cc1,?,?,4%,2%,-18%,-2%
O=C(O)c1ccc(-n2nnnc2Oc2cccc3cccnc23)cc1,-5%,-7%,-2%,-32%,2%,1%
CCN(CC)S(=O)(=O)c1ccc(/C=C/C(=O)Nc2cccc(F)c2)cc1,21µM*,21µM*,-18%,-12%,-9%,-10%
Cc1cc(OCC(=O)N[C@@H](CSCc2ccccc2)C(=O)O)c2c(C)c(C)c(=O)oc2c1,0%,-10%,-4%,-2%,28%,0%
CCN(CC)S(=O)(=O)c1cc(C(=O)Nc2ccccc2[N+](=O)[O-])ccc1Cl,16µM*,?,?,-33%,16µM*,-24%
CC1=C(C(=O)OCc2ccccc2)C(c2cccnc2)n2nnnc2N1 (stereo not drawn),16µM*,?,-12%,-18%,-2%,2%
Cc1ccc(C)c(Cn2c3ccccc3c3cnn(CC(=O)NCCN4CCOCC4)c(=O)c32)c1,18µM*,16µM*,-15%,-24%,-30%,?
COc1ccc(C)cc1N(C)C(=O)Cc1c(C(=O)O)n(C)c2ccccc12,5.2µM*,0%,0%,-20%,-6%,10%
SMILES,DT40 TDP1 no CPT,TDP1 cell CPT,HT1080 IDH1KD tx,HepG2 tox,TGFb SMAD3 inh,HT1080NT lethal
Cc1cc(=O)c2ccccc2[nH]1,-13%,-21%,3%,-22%,4%,-12%
COc1ccc(OC2CCN(S(=O)(=O)c3ccc(OC)c(OC)c3)CC2)cc1,?,?,-14%,11µM*,-23%,-9%
Cn1cc(-c2coc3c(C(=O)NCc4cccs4)cccc23)cn1,?,?,2%,-24%,-9%,8%
CC(C)C[C@H]1CNC(=S)N1CC1CCCN1C[C@H](Cc1ccc(O)cc1)N1C[C@H](Cc2ccccc2)N(CC2CCCCC2)C1=S (stereo partly drawn),5.8µM*,5.8µM*,-2%,-2%,?,?
O=C(CSc1c2c(nc3ccc(Cl)cc13)CCCC2)NCc1ccccc1Cl,23µM*,15µM*,·,-35%,-12%,·
O=C(Nc1ccc(Br)cc1)c1ccco1,?,-27%,-6%,-42%,-9%,-17%
Cc1cccc(OCC(=O)Nc2nccs2)c1C,-29%,?,-17%,-10%,-14%,-1%
O=C(CSCc1ccccc1)N/N=C/c1cc2c(cc1Br)OCO2,18µM*,-74%,?,-47%,?,-25%
CCOC(=O)[C@]12CCCC=C1N(CCC1=CCCCC1)C(=O)[C@H](CC(=O)NCc1ccccc1)C2,16µM*,?,?,·,·,?
O=C(CSc1nc(=O)n(CCCN2CCOCC2)c2c1CCCC2)Nc1cccc(Cl)c1,?,-21%,4%,-3%,?,0%
C[C@H](CO)NC(=O)c1[nH]cnc1C(=O)Nc1cccc(Cl)c1,?,-7%,-12%,-10%,-6%,2%
C=CCc1cccc(/C=N/n2cnnc2)c1O,?,-21%,3%,2%,21%,4%
